Measurements from PubChem BioAssay.
Several values for one entry are separate records, joined by “and”; a condition that tells them apart may be missing. Identical values can stand only once. Records with an inconclusive call do not appear. Activity calls are given as the source filed them. Unless noted, no cut-off is given here; in the data, nearly all actives have AC50 up to about 26 µM.

Key:
[1] = system: Hepatitis C virus NS3 helicase; assay: blockers of NS3h binding to ssDNA – biochemical, fluorescence polarization, LOPAC1280 library, primary screen (AID 687035; in the data active = inhibition above about 37%); settings: Purified HCV NS3 helicase, Cy5-dT15 ssDNA binding fluorescence polarization; stronger effect = higher value; concentration not given here
[2] = compounds altering Cy5-DNA-NS3h complex signal – biochemical, LOPAC1280, artefact control for HCV NS3 helicase inhibitor project (AID 687037; call rule not given here); settings: Cy5-DNA-NS3h complex fluorescence interference counterscreen
[3] = system: Aerobactin synthetase IucA (Klebsiella pneumoniae); assay: inhibition of K. pneumoniae IucA enzyme – biochemical, Tocris library, absorbance (AID 1345561; call rule not given here;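 note: 100% = enzyme without compound and 0% = no enzyme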); settings: purified IucA enzyme assay, absorbance (OD) read-out; stronger effect = lower value;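 tested at 8 µM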
[4] = viability loss in pontine glioma line – cell-based, SU-DIPG-XVII, MIPE5.0, CellTiter-Glo, qHTS, dose response (AID 1347060); settings: CellTiter-Glo ATP luminescence;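 for AC50: cells exposed to compound for 48 hours before viability readout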
[5] = viability loss in pontine glioma line – cell-based, SU-DIPG-XIII, MIPE4.0, CellTiter-Glo, qHTS, dose response (AID 1347061; cut-off not given, nearly all actives have AC50 up to about 37 µM;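 note: cells exposed to compound for 48 hours before readout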); settings: CellTiter-Glo ATP luminescence
[6] = viability loss in pontine glioma line – cell-based, JHH-DIPG-1, MIPE4.0, CellTiter-Glo, qHTS, dose response (AID 1347062; cut-off not given, nearly all actives have AC50 up to about 27 µM;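 for AC50: cells exposed to compound for two days before readout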); settings: JHH-DIPG-1 viability, CellTiter-Glo ATP luminescence
[7] = viability loss in pontine glioma line – cell-based, SU-DIPG-IV, MIPE4.0, CellTiter-Glo, qHTS, dose response (AID 1347063; cut-off not given, nearly all actives have AC50 up to about 30 µM;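 note: compound exposure lasted 48 hours before the viability readout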); settings: CellTiter-Glo ATP luminescence
[8] = viability loss in pontine glioma line – cell-based, SU-DIPG-XIII, MIPE5.0, CellTiter-Glo, qHTS, dose response (AID 1347064; cut-off not given, nearly all actives have AC50 up to about 23 µM;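 for AC50: cells exposed to compound for 48 hours before the viability read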); settings: CellTiter-Glo ATP luminescence
[9] = JHH-DIPG-1 glioma cell viability, MIPE5.0 library, CellTiter-Glo luminescence, qHTS (AID 1347067); settings: JHH-DIPG-1 glioma viability, CellTiter-Glo ATP luminescence;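 note: cells exposed to compound for 48 hours before readout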
[10] = growth inhibition of DIPG cells – cell-based, MIPE5.0 library, qHTS (AID 1347068; cut-off not given, nearly all actives have IC50 up to about 30 µM;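 for IC50: cells exposed to compound for 48 hours before viability readout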); settings: SU-DIPG-XXV viability
[11] = viability loss with induced miR-34 in A549 – imaging, A549 dox-inducible miR-34, nuclei and caspase counts, primary screen (AID 1347080;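 active = compounds whose cell count with miR-34 switched on is under 0.7 times the count with it off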); settings: A549 miR-34 inducible, Hoechst nuclei count, 48 h
[12] = MELAS cybrid and Rieske KO viability enhancers – cell-based, MELAS cybrids, Rieske KO mouse fibroblasts, CellTiter-Glo, primary screen (AID 1508586;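 active = mean z-score across replicates of 1.96 or higher in either the MELAS or the Rieske mutant cell line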;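 note: z relative to plate mean and SD of compound and empty wells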); settings: low glucose
[13] = galactose survival enhancers in mitochondrial complex I cybrids – cell-based, galactose medium, ATP luminescence, primary screen (AID 1645843;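 active = z-score of at least 1.8 in each of two replicates, scored against plate mean and spread of sample wells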;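 note: positive z means more ATP and so rescue of galactose-driven cybrid death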); settings: complex I mutant cybrid cells, 72 h, stronger effect = higher value
[14] = P. berghei load reduction in hepatocytes – cell-based, HepG2, luciferase luminescence, HepG2 viability, primary screen (AID 624349; in the data active = parasite load remaining mostly below about 12%, no sharp cut-off; inactive = mostly above about 10%;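 note: 100% = mean of DMSO negative control wells on the same plate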); settings: P. berghei liver stage in HepG2, luciferase luminescence, concentration not given here; parasite load remaining: stronger effect = lower value; viability: measured here: HepG2 viability without parasites
[15] = viability loss in pontine glioma line – cell-based, SU-DIPG-XXV, MIPE5.0, CellTiter-Glo, qHTS, dose response (AID 1347065); settings: CellTiter-Glo ATP luminescence;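 note: cells exposed to compound for 48 hours before ATP readout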
[16] = growth inhibition of DIPG cells – cell-based, MIPE4.0 library, CellTiter-Glo luminescence, qHTS (AID 1347066; cut-off not given, nearly all actives have AC50 up to about 30 µM;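 note: cells exposed to compound for 48 hours before readout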); settings: SU-DIPG-VI viability, CellTiter-Glo ATP luminescence
[17] = compounds altering HSF1 focus formation in cells – imaging, Selleck Cancer Library (AID 1347162; in the data active = plate-normalised HSF1 focus index below about 0.46); settings: human cells, HSF1 nuclear foci imaging, at 10 µM; SSMD: measured here: HSF1 foci SSMD mean; cell count: measured here: cell number; plate-normalised HSF1 focus index: stronger effect = lower value
[18] = stronger effect = lower value, cell number ratio, induced over uninduced
[19] = MELAS cybrid survival, CellTiter-Glo 48 h, stronger effect = higher value
[20] = Rieske KO mouse fibroblast survival, CellTiter-Glo 72 h
[21] = measured here: relative caspase fold change +Dox/-Dox
[22] = measured here: total cells with miR-34 induction, stronger effect = lower value
[23] = measured here: total cells without miR-34 induction

O=C1NC(=O)C(c2ccccc2[N+](=O)[O-])=C1Nc1ccc(O)c(Cl)c1
0.723: z-score [12, 20]
inactive: inhibition [1] -2% | fluorescence ratio (interference) [2] 1 | remaining activity [3] 112% | outcome [4] | outcome [5] | outcome [6] | outcome [7] | outcome [8] | outcome [9] | outcome [10] | fold change [11, 18] 1 and 1.09 and 0.982 | z-score [12, 19] -0.406 | z-score [13] 1.65 and 0.35

O=Nc1c(-c2c(O)[nH]c3cc(Br)ccc23)[nH]c2ccccc12
inactive: parasite load remaining [14] 17.4% | inhibition [1] 2% | fluorescence ratio (interference) [2] 0.9 | remaining activity [3] 107% | outcome [5] | z-score [12, 19] -0.015 | z-score [13] -1.29 and -0.705
active: AC50 [4] 8.33 µM | AC50 [6] 20.9 µM | AC50 [7] 3.32 µM | AC50 [8] 14.8 µM | AC50 [15] 7.42 µM | AC50 [16] 20.9 µM | AC50 [9] 14.8 µM | IC50 [10] 10.5 µM
92.7%: viability [14]
1.62: z-score [12, 20]

CC[C@H](NC(C)C)[C@H](O)c1ccc(O)c2[nH]c(=O)ccc12
0.691 and 1.28: fold change [11, 21]
inactive: parasite load remaining [14] 42.5% | remaining activity [3] 95.2% | outcome [4] | outcome [5] | outcome [6] | outcome [7] | outcome [15] | outcome [16] | outcome [9] | fold change [11, 18] 0.929 and 0.941 | z-score [12, 19] -0.163 | z-score [13] 0.095 and 0.72
-0.0411: z-score [12, 20]
8730 and 10200: cell count [11, 22]
102%: viability [14]
9400 and 10800: cell count [11, 23]

O=C(O)CCc1ccc(NCc2cccc(Oc3ccccc3)c2)cc1
0.82: z-score [12, 20]
6830: cell count [17]
inactive: inhibition [1] 0% | fluorescence ratio (interference) [2] 1 | remaining activity [3] 92.7% | outcome [4] | outcome [5] | outcome [6] | outcome [7] | outcome [8] | outcome [15] | outcome [16] | outcome [9] | outcome [10] | plate-normalised HSF1 focus index [17] 1.21 | z-score [12, 19] -0.374 | z-score [13] 0.215 and -0.155
3.5: SSMD [17]

N[C@H](CSC(c1ccccc1)(c1ccccc1)c1ccccc1)C(=O)O
8660: cell count [11, 23]
1.4: fold change [11, 21]
inactive: remaining activity [3] 104% | outcome [4] | outcome [5] | outcome [6] | outcome [8] | outcome [16] | outcome [10] | fold change [11, 18] 0.901 | z-score [13] 0.555
7800: cell count [11, 22]

CCCCC[C@H](O)/C=C/[C@H]1[C@H](O)CC(=O)[C@@H]1C/C=C\CCCC(=O)O
inactive: parasite load remaining [14] 43.5% | remaining activity [3] 127% | outcome [4] | outcome [5] | outcome [6] | outcome [7] | outcome [10] | z-score [12, 19] 0.0898 | z-score [13] -0.165 and 0.63
-0.895: z-score [12, 20]
99.5%: viability [14]

CC(C)[C@H](CO)Nc1nc(Nc2ccc(C(=O)O)c(Cl)c2)c2ncn(C(C)C)c2n1
0.706: fold change [11, 21]
active: AC50 [16] 23.5 µM
9770: cell count [11, 23]
inactive: remaining activity [3] 110% | outcome [4] | outcome [5] | outcome [8] | outcome [9] | outcome [10] | fold change [11, 18] 0.902 | z-score [13] 0.185
8820: cell count [11, 22]

CCOC(=O)C1=C(C)NC(=S)NC1c1cccc(O)c1 (stereo unspecified)
3060 and 7690: cell count [11, 23]
inactive: remaining activity [3] 109% | outcome [4] | outcome [5] | outcome [8] | outcome [16] | outcome [9] | outcome [10] | fold change [11, 18] 0.947 and 1.05 | z-score [13] 0.085
2900 and 8090: cell count [11, 22]
1 and 0.625: fold change [11, 21]

CN1C(=O)C(Cc2c[nH]c3ccccc23)NC1=S (stereo unspecified)
inactive: parasite load remaining [14] 48.6% | remaining activity [3] 89.8% | outcome [4] | outcome [5] | outcome [6] | outcome [8] | outcome [15] | outcome [16] | outcome [9] | outcome [10] | fold change [11, 18] 0.887 and 0.965 | plate-normalised HSF1 focus index [17] 1.1 | z-score [12, 19] -0.333 | z-score [13] 0.03
7350: cell count [17]
96.5%: viability [14]
0.34: z-score [12, 20]
8780 and 8510: cell count [11, 23]
1.64: SSMD [17]
0.523 and 1.02: fold change [11, 21]
7790 and 8210: cell count [11, 22]

CC(Oc1ccc(O)cc1)(P(=O)(O)O)P(=O)(O)O
0.597: fold change [11, 21]
inactive: remaining activity [3] 115% | outcome [4] | outcome [5] | outcome [6] | outcome [7] | outcome [8] | outcome [16] | outcome [9] | outcome [10] | fold change [11, 18] 0.98 | z-score [13] -0.285
9020: cell count [11, 22]
9200: cell count [11, 23]

COC1CCC(C(=O)c2ccc3nc4c(cc3c2)CCCO4)CC1 (stereo unspecified)
8760: cell count [11, 23]
1.27: fold change [11, 21]
8170: cell count [11, 22]
active: AC50 [6] 20.9 µM | AC50 [7] 9.35 µM
inactive: remaining activity [3] 99.8% | outcome [4] | outcome [8] | outcome [15] | outcome [10] | fold change [11, 18] 0.932 | z-score [13] 0.32

NC(=O)c1ccc2[nH]ccc2c1
10000 and 9740: cell count [11, 23]
inactive: parasite load remaining [14] 32.8% | inhibition [1] 0% | fluorescence ratio (interference) [2] 1 | remaining activity [3] 89.5% | outcome [4] | outcome [5] | outcome [6] | outcome [8] | outcome [15] | outcome [16] | fold change [11, 18] 1.06 and 0.993 | z-score [13] 1.08 and 0.045
0.967 and 0.869: fold change [11, 21]
70.2%: viability [14]
10600 and 9670: cell count [11, 22]
